Where “and” joins values, the source holds several entries; their conditions need not be identical. Equal entries are not always repeated.

Test [1] deals with Bromodomain-containing protein 4 (Homo sapiens) (UniProt O60885). The conditions noted are these: Compound concentration 20.0 uM, Protein concentration 2.0 uM, Result type QC Liability.
In test [2] the target is T1, Transcription intermediary factor 1-alpha (Homo sapiens) (UniProt O15164).
T1 sequence (whole entry): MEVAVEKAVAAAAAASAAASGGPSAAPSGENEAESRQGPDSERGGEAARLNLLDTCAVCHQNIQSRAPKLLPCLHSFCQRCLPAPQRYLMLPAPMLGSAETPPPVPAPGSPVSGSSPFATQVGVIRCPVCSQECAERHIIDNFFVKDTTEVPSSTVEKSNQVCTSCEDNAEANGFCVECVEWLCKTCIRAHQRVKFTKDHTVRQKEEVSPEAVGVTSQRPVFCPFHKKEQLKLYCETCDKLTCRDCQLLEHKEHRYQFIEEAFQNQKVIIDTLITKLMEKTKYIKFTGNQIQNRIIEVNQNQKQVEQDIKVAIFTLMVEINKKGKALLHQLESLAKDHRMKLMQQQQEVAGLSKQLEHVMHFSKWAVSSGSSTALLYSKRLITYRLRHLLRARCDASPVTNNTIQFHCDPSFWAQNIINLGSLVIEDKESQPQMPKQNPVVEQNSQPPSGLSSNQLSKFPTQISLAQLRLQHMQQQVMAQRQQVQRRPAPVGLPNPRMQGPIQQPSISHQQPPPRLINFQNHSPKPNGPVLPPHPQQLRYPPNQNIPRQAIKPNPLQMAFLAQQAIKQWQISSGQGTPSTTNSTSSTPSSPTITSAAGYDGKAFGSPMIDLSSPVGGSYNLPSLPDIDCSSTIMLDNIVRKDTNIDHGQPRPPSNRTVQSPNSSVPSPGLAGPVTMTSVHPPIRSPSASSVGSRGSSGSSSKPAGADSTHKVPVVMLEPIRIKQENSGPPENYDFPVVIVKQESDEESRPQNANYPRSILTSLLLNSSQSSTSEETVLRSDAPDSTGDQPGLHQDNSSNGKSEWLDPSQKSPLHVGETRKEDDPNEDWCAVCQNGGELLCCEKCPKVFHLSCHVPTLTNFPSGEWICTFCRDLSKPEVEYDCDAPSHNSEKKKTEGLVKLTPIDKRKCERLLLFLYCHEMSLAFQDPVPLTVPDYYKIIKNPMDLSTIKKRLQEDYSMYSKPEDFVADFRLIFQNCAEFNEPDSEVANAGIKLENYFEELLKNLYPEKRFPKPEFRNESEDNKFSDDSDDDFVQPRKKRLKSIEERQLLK
As to conditions: Compound concentration 20.0 uM, Protein concentration 2.0 uM, Result type QC Liability.

As for `O=C1CCCc2[nH]c(-c3ccnc(NCC4CC4)c3)c(Nc3ccccc3)c21`, the values for the ΔTm in test [1] and in test [2] were -0.67 °C and -0.08 °C, respectively.
As to `CCCN1C(=O)c2ccc(Cl)cc2Nc2ncccc21`, the ΔTm in test [1] came out at 0.34 °C; in test [2], 0.51 °C.
As for `COc1cc(-c2cc([C@H](O)C3CC3)n3ncnc(N)c23)ccc1CO`, the shift in melting temperature (ΔTm) in test [1] stood at 0.22 °C; in test [2], 0.24 °C.
In the same order, the values of `N=C(N)NCCC[C@H](NC(=O)C(c1ccccc1)c1ccccc1)C(=O)NCc1ccc(CNC(N)=O)cc1` are 0.06 °C and 0.24 °C.
Take `CNC(=O)COc1cc2cc(Nc3nc(N4CCC(C(=O)N(C)C)CC4)ncc3Cl)cc(OC)c2n(C)c1=O`: the ΔTm in test [1] was -1.01 °C; in test [2], -0.08 °C.
As for `COc1ccc(Br)cc1S(=O)(=O)NC(=O)/C=C/c1cc(Cl)ccc1Cc1ccc2ccccc2c1`, the ΔTm in test [1] was -4.74 °C; in test [2], -0.55 °C.
Taken in the same sequence, the figures for `CN(C)C(=O)Cn1cc(-c2ccc(-c3cncc4ccccc34)cc2)cn1` were -2.19 °C and 0.13 °C.
As to `O=C1COc2cc(C(=O)N(Cc3ccc(C(=O)Nc4ccncn4)cc3)C3CC3)ccc2N1`, the ΔTm in test [1] is 0.06 °C; in test [2] it was -2.92 °C.
Taken in the same sequence, the figures for `FC(F)c1cncc(-c2ccc3ncc4nnc(C5=CCCOCC5)n4c3c2)c1` were -0.98 °C and 0.23 °C.
In the same order, the values of `Nc1ncnc2[nH]c(-c3ccccc3)nc12` are -1.11 °C and -2.07 °C.
Taken in the same sequence, the figures for `O=C(O)Cc1cc(I)c(Oc2ccc(O)c(I)c2)c(I)c1` were -5.23 °C and -2.6 °C.
For `COc1ccc(-c2csc(NC(=O)[C@H]3CCCCN3S(=O)(=O)c3ccc(C)cc3)n2)cc1`, the figures for the ΔTm in test [1] and in test [2] were 3.35 °C and -0.04 °C, respectively.
For `CCOC(=O)c1cc2cc(-c3cc(C(=O)NCc4ccc(C(=O)O)cc4)nn3C)ccc2[nH]1`, the figures for the ΔTm in test [1] and in test [2] were -0.14 °C and 0.44 °C, respectively.
Consider `Cc1cc(CN(CC(=O)Nc2ccc(Cl)cc2Cl)C2CCCCC2)ccc1OCC(=O)O`, for which the shift in melting temperature (ΔTm) in test [1] is -1.17 °C; in test [2] it was -0.29 °C.
As for `CCNc1ccc(-c2nn(-c3ccccc3C)c3c2C(C)Cc2nc(NC(=O)OC)sc2-3)cn1` (centres undefined), the values for the ΔTm in test [1] and in test [2] were -2.96 °C and -3.54 °C, respectively.
Taken in the same sequence, the figures for `O=C(Nc1ccc(C(O)(C(F)(F)F)C(F)(F)F)cc1)c1ccc(C(F)(F)F)cc1` were -1.03 °C and -0.53 °C.
Turning to `COCCN(C)c1ccc(NC(=O)/C=C(\C)c2ccc3ccccc3c2)c(C(=O)O)c1`, the results for the thermal shift (ΔTm) in test [1] and in test [2] were -1.96 °C and -0.91 °C, respectively.
Taken in the same sequence, the figures for `CCc1ncnc(N2CCN(C(C)=O)CC2)c1C#Cc1ccc(N)nc1` were -1.64 °C and -3.55 °C.
`CC(=O)Oc1ccc2c(c1)[C@@]1(C)CCC[C@](C)(C(=O)OC(=O)[C@@]3(C)CCC[C@]4(C)c5cc(OC(C)=O)ccc5CC[C@@H]34)[C@@H]1CC2`: the ΔTm in test [1] is -2.81 °C; in test [2], -3.04 °C.
Take `CCOC(=O)CS(=O)(=O)c1ccc([C@@H](CO)NC(=O)c2cc3c(Cl)c(Cl)c(C)cc3n2C)cc1`: the values for the ΔTm in test [1] and in test [2] were -3.35 °C and -0.06 °C, respectively.
For `CC(C)NC(=O)[C@H]1CCC[C@H]1Nc1nc(Nc2ccc(C(=O)N(C)C3CCN(C)CC3)cc2)ncc1Cl`, the ΔTm in test [1] is -1.48 °C and -0.92 °C; in test [2] it was 0.3 °C and -2.89 °C.
Take `Cc1cc(OC2CCS(=O)(=O)CC2)cc(C)c1-c1cccc(COc2ccc(CCC(=O)O)c(F)c2)c1`: the ΔTm in test [1] was -5.08 °C; in test [2], -3.73 °C.
In the same order, the values of `CC(C)C[C@H](NC(=O)[C@@H](O)[C@H](N)Cc1ccccc1)C(=O)O` are -0.66 °C and -0.82 °C.
Taken in the same sequence, the figures for `Cc1sc(C(=O)c2cncnc2N[C@@H]2C[C@H](COS(N)(=O)=O)[C@@H](O)C2)cc1[C@@H]1NCCc2ccc(Cl)cc21` were -4.45 °C and -0.84 °C.
In the same order, the values of `CC(C)(O)c1coc(S(=O)(=O)NC(=O)Nc2c3c(cc4c2CCC4)CCC3)c1` are -0.92 °C and -0.55 °C.
Take `CCS(=O)(=O)Nc1cccc(Oc2cncc(Nc3ccc(I)cc3F)c2C(N)=O)c1`: the values for the ΔTm in test [1] and in test [2] were -0.22 °C and 1.47 °C, respectively.
As to `C[C@H](CCC(=O)O)[C@H]1CC[C@H]2[C@@H]3CC[C@@H]4C[C@H](O)CC[C@]4(C)[C@H]3C[C@H](O)[C@]12C`, the ΔTm is -3.05 °C in test [1] and -3.23 °C in test [2].
`CCOC(=O)/N=C(\N)c1ccc(OCc2cccc(COc3ccc(C(C)(C)c4ccc(OC(=O)OCC)cc4)cc3)c2)cc1`: the ΔTm is -10.4 °C in test [1] and -0.45 °C in test [2].
Taken in the same sequence, the figures for `CN(CC(=O)Nc1ccc(F)c(F)c1F)C(=O)c1ccc2c(c1)OCCO2` were -2.94 °C and -2.59 °C.
Taken in the same sequence, the figures for `O=C(NCCN1CCOCC1)c1ccc2nn(CCOc3ccc(Cl)cc3)cc2c1` were 0.04 °C and 0.35 °C.
With `COc1cc2ncnc(Nc3ccc(F)c(Cl)c3)c2cc1OCCN(C)C[C@H](C)O`, the values for the ΔTm in test [1] and in test [2] were -3.09 °C and -1.09 °C, respectively.
As for `CCc1cnn2c(NCc3ccc[n+]([O-])c3)cc(N3CCCCC3CCO)nc12` (centres undefined), the ΔTm is -0.63 °C in test [1] and -2.72 °C in test [2].
Taken in the same sequence, the figures for `COc1cc2nc([C@@H]3CCCS(=O)(=O)C3)n(C)c2cc1NC(=O)c1cccc(C(C)(F)F)n1` were 0.39 °C and 0.7 °C.
For `CCN1C(=O)N(c2c(F)c(OC)cc(OC)c2F)Cc2cnc3[nH]c(CN4CCOCC4)cc3c21`, the ΔTm in test [1] was -1.4 °C; in test [2] it was -3.85 °C.
In the same order, the values of `Cn1cc(NC(=O)c2ccc3nc4n(c3c2)CCCNC4=O)nc1C(=O)NC1CCCC1` are -1.16 °C and -2.92 °C.
Turning to `CN(C1CCc2c(c3ccccc3n2CC(=O)O)C1)S(=O)(=O)c1ccc(F)cc1` (centres undefined), the ΔTm in test [1] was -1.34 °C; in test [2], -0.54 °C.
Consider `CN1CC(=O)N(C)c2cnc(Nc3ccc(NC(=O)Nc4cccc(C(=O)O)c4)cc3)nc21`, for which the ΔTm in test [1] is 0.02 °C; in test [2] it was -0.69 °C.
